From PubChem BioAssay
Rows were chosen to be rich in hits. Some 27% of all compounds tested hit in one or more screens of this group.
Cav32 inh: Cav3.2 calcium influx blockers – cell-based, Fluo-4 calcium fluorescence, FDSS, MLSMR library, primary screen; Voltage-dependent T-type calcium channel subunit alpha-1H (Homo sapiens), O95180; Cav3.2-expressing cells; stronger effect = lower value; B-score at 10 µM; hit rate 4% among 100,000; AID 449739, 2010;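 active means single-dose well whose peak fluorescence ratio is a statistical outlier from its plate by either plate-standardised score or position-corrected B-score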
CYP2C19 activ: human CYP2C19 activators, primary screen, biochemical, luminescence; AID 1025, 2008; 96,000 tested, under 10 active; activation factor at 5 µM; recombinant CYP2C19, luciferin-H EGE luminescence; stronger effect = higher value; 0 = fully inhibited enzyme, 1 = untreated enzyme;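 active means activation factor of at least 2 at 5 µM in the primary screen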;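 further: 0 = wells with 2.5 mM tranylcypromine and 1 = vehicle-only wells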
CYP2C9 inhib: blockers of cytochrome P450 2C9 activity – biochemical, luminescence, ADME assay, primary screen; CYP2C9 Supersomes, luciferin-H conversion; inhibition, % at 5 µM; hit rate 20% among 96,000; AID 777, 2007;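 active means blocking of liver enzyme CYP2C9 beyond about 50% at 5 µM, limit read from the data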
Target sequence (P11712 whole entry, looked up): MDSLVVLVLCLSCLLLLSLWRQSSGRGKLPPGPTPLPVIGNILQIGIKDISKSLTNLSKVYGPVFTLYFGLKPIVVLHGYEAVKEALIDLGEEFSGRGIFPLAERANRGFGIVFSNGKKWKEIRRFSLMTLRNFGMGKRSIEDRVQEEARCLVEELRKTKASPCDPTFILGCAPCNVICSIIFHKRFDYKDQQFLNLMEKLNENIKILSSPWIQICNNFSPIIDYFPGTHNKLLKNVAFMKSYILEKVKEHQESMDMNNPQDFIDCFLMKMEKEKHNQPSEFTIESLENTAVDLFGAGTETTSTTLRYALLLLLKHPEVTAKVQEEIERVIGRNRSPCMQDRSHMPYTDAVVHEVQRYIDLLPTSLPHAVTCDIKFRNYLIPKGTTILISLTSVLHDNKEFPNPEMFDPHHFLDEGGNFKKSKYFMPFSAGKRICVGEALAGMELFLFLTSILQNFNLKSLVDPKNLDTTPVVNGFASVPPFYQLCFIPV
CYP2C19 inhib: blockers of cytochrome P450 2C19 activity – biochemical, luminescence, ADME assay, primary screen. hit rate 21% among 96,000. inhibition, % at 5 µM. P33261. CYP2C19 Supersomes, luciferin-H EGE luminescence, 30 min;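 active means CYP2C19 inhibition above a set limit at 5 µM in the primary screen, cut at about 50% in these data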;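 further: plate controls were negative control wells for no effect and 2.5 mM tranylcypromine positive control for full effect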
Pyk2 oligo antag: antagonists of Pyk2 self-association, primary screen, Q293 cells, FERM NanoBiT luminescence, HTS. stronger effect = lower value. z-score (the deposit names both 25 µM and 10 µM). hit rate 0.83% among 99,000. AID 1347419, 2020;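 active means Z-score of -3 or lower, scaled per plate to the spread of control and sample wells; inactive means z-score above -3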;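 further: negative z-score means lost luminescence so less FERM oligomerization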
CYP2C9 activ: human CYP2C9 activators, primary screen, biochemical, luminescence. Cytochrome P450 2C9 (Homo sapiens), P11712. recombinant CYP2C9, luciferin-H conversion; stronger effect = higher value; factor 1 = untreated enzyme, 0 = blocked. activation factor at 5 µM. hit rate 1.4% among 96,000. AID 1024, 2008;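 active means activation factor of 2 or more for CYP2C9 at a 5 µM dose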;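 further: 0 = sulfaphenazole-blocked wells and 1 = vehicle-only wells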
An asterisk follows results filed as active; · = no result given.

SMILES	Cav32 inh	CYP2C19 activ	CYP2C9 inhib	CYP2C19 inhib	Pyk2 oligo antag	CYP2C9 activ
CCOc1cc(S(=O)(=O)N2CCN(c3ccc(F)cc3)CC2)c(OCC)cc1-n1cnnn1	-0.47	1	18	-4	0.91	0.8
O=P(c1ccccc1)(c1ccccc1)C(O)c1ccncc1 (centres undefined)	2.2	0.7	13	27	0.14	0.9
Cc1ccc(S(=O)(=O)N2CCC(C(=O)N3CCC[C@H]3C(=O)NCc3ccco3)CC2)cc1	-0.019	1	-5	1	1.8	1.1
COc1ccc(Br)cc1S(=O)(=O)N(CC(=O)N1CCOCC1)c1ccccc1	0.046	0.4	68*	56*	0.93	0.3
Cc1noc(C)c1CSc1nc2sc(C)c(C)c2c(=O)n1-c1ccccc1	-1.2	1	50*	-3	-0.66	0.5
COc1ccc(S(=O)(=O)Nc2ccc(C)cc2)cc1OC	0.0015	0	62*	97*	-0.62	0.4
O=c1[nH]c2ccc(S(=O)(=O)N3CCN(c4ccccc4)CC3)cc2[nH]c1=O	0.23	0.6	13	38	0.2	0.9
Cc1ccc(S(=O)(=O)/N=C2/NC(=O)/C(=C\c3ccco3)S2)cc1	·	0.8	43	19	-0.8	0.6
CCN(CC)c1ccc(C(=O)OCC(=O)N2CCN(c3ccccc3)CC2)cc1	0.52	0.9	6	7	0.51	0.9
O=S(=O)(/N=C(/Nc1cccc2ccccc12)c1ccccc1)c1cccs1	-4.6*	0.1	84*	90*	-0.83	0.2
CCOc1ccccc1N1CCN(S(=O)(=O)c2ccc3c4c(cccc24)C(=O)N3)CC1	-2.3	0.1	73*	91*	-1.3	0.3
O=C(COc1cccc(Oc2ccccc2)c1)Nc1ncccn1	0.12	0.6	11	38	0.18	0.9
C=CCn1nnnc1SCC(=O)Nc1cccc(OC)c1	0.22	0.6	2	37	0.07	1
O=C1CCCN1CCNC(=S)Nc1ccccc1	0.36	0.8	52*	19	0.07	0.5
O=C(CCCNS(=O)(=O)c1cccc2nsnc12)NC1CCCCC1	0.86	1.1	-10	-6	0.44	1.1
Cc1nn2c(=O)cc(CSc3nc4ccccc4[nH]3)nc2s1	1.2	0.4	15	58*	·	0.8
Cc1cc(C)cc(N2C(=O)CSC2c2cccs2)c1 (centres undefined)	-1.1	0.4	-17	58*	-0.14	1.2
CCOc1ccc(-n2c(=S)sc3c(=O)[nH]c(SCC(=O)N4CCC(C)CC4)nc32)cc1	-3	0.8	97*	17	-0.63	0
C=CCn1c(SCC(=O)c2cccs2)nc2sc(CC)cc2c1=O	-1.6	1	25	-2	-3.2*	0.7
Cc1nc2ccccc2nc1OCC(=O)Nc1cc(C(F)(F)F)ccc1N1CCOCC1	-2.8	0.9	34	7	-0.15	0.7
Cc1c(C(=O)Nc2ccc(F)cc2)oc2ccc(S(=O)(=O)N3CC(C)CC(C)C3)cc12 (centres undefined)	-0.56	1	58*	-4	-0.5	0.4
CN1C(=O)CC(C(=O)O)SC1=Nc1ccc(F)cc1 (centres undefined)	0.041	·	·	·	1.8	·
Cc1ccc(N2CC(C(=O)Nc3ccncc3)CC2=O)cc1 (centres undefined)	0.12	0	99*	98*	0.7	0
O=C(CN1C(=O)CCSc2ccccc21)Nc1ccccc1	0.096	0.1	70*	92*	1.4	0.3
CCN1CC(CCN2CCOCC2)C(c2ccccc2)(c2ccccc2)C1=O (centres undefined)	0.91	·	·	·	·	·
SMILES	Cav32 inh	CYP2C19 activ	CYP2C9 inhib	CYP2C19 inhib	Pyk2 oligo antag	CYP2C9 activ
CCc1nnc(NC(=O)CSc2nnc(-c3ccco3)n2C)s1	0.51	0.9	12	9	1.3	0.9
COc1ccc(S(=O)(=O)N2CCCCCC2)cc1N(C)S(=O)(=O)c1ccc(Cl)cc1	-2.4	1.1	1	-9	-2	1
CC1C(=O)CC(c2ccccc2)NC1c1ccccc1 (centres undefined)	0.061	0.2	33	82*	0.7	0.7
CCOC(=O)c1nnn(-c2nonc2N)c1COc1ccccc1	-3	0.5	88*	48	2.4	0.1
O=C(COc1ccc(Cl)cc1Cl)NCCSc1ccc(Cl)cc1	-0.21	1.1	0	-8	0.74	1
O=C(COc1cccc(OC(F)F)c1)Nc1ccc(SC(F)F)cc1	-4.8	0.2	-5	81*	2.2	1.1
CCc1c(O)nc2sc3ccccc3n2c1=O	·	1.1	1	-7	-0.17	1
O=C(c1ccco1)N(CCC(c1ccccc1)c1ccco1)Cc1ccc(F)cc1 (centres undefined)	-3.9*	0.7	85*	34	-0.66	0.1
COCCN(CC(=O)NCc1ccccc1)C(=O)CCC(=O)Nc1ccccn1	-0.28	1	-5	0	0.56	1
O=S(=O)(N/N=C/c1c(F)cccc1Cl)c1ccccc1	·	0.3	21	66*	0.85	0.8
Cc1ccc(CNC(=O)c2ccc3c(=O)n4c(-c5ccc(C)cc5)csc4nc3c2)cc1	-0.72	·	·	·	·	·
O=C(OCC(=O)N1CCCC1)c1ccccc1OCc1ccccc1	0.21	0.9	11	12	0.15	0.9
CCOc1ccc2[nH]c(=O)c(CN(Cc3ccco3)Cc3nnnn3Cc3ccccc3)cc2c1	-3.1	0.7	50*	31	1.5	0.5
NC(=O)CSc1nnc(CNc2cccc(Cl)c2)n1CCc1ccccc1	-0.49	0.8	8	20	0.53	0.9
CN(C)CCCOC(=O)Cc1ccc(Cl)cc1	0.26	0.3	26	69*	0.6	0.7
COCCNC(=O)c1c(CSc2ccc(F)cc2)noc1C(=O)NCc1ccccc1	-1.4	0.9	6	13	·	0.9
O=C1NC(c2ccccc2)(C(F)(F)F)SC2=NCCCN12 (centres undefined)	0.85	0.3	21	68*	0.94	0.8
O=S(=O)(c1ccc(Cl)cc1)c1snnc1-c1ccccc1	-1.7	0.1	29	90*	-1.2	0.7
O=C1C2CCCN2C(c2ccc(Br)cc2)N1c1ccc(F)cc1 (centres undefined)	-0.22	0.3	21	66*	·	0.8
COc1ccccc1Nc1nc(N)nc(CSCCO)n1	-0.008	1	-1	-2	0.22	1
CCc1nc2ccccc2c(C(=O)OCC(=O)NCc2ccco2)c1C	0.29	0.4	47	56*	0.03	0.5
CCOC(=O)c1nnc(-c2ccc(C)cc2)nc1Sc1cccc(Cl)c1	·	1	2	1	-1.1	1
O=C1CCCc2ccccc2N1Cc1c(Cl)cccc1Cl	·	0	91*	96*	-0.91	0.1
O=C(c1ccco1)c1cn[nH]c1-c1ccc(Cl)cc1O	0.35	0.1	51*	92*	-2	0.5
